From the supplement of paper PMC3334620
The full ranking holds about 33,000 sequences; the median of “E-score (-0.5 to 0.5)” is about -0.035, and the highest 2% start at about 0.34. The sample holds the highest values, similar sequences and a random draw of the others, so the mix is not that of the screen.

These sequences were tested against T1, Mot3 (UniProt P54785) (assay: PBM E-score (8-mer binding enrichment) (E-score (-0.5 to 0.5)); higher = stronger / more preferred TF binding). Conditions: protein concentration: 200 nM; construct: GST-full length.
T1 sequence: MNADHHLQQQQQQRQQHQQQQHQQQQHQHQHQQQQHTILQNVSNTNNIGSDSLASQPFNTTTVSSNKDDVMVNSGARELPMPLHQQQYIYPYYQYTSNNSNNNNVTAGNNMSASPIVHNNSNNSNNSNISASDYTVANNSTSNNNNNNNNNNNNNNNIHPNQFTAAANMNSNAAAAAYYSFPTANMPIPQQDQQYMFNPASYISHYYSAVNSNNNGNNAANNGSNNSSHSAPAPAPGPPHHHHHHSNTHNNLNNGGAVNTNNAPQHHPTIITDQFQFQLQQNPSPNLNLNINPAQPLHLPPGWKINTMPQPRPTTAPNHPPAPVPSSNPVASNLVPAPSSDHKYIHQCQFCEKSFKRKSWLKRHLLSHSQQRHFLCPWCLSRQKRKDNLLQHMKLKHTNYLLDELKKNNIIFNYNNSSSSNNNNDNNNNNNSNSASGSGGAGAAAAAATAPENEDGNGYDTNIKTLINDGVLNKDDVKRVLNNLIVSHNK
Method in brief: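 For each ungapped eight-base word taken together with its reverse complement, the Universal PBM Analysis Suite assigned an E-score. Binding data came from GST-tagged yeast transcription factors, applied at about 100-200 nM, on universal all-10-mer Agilent arrays made double-stranded by primer extension. Fluorescent anti-GST marked bound protein, and scans were normalised with masliner.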

Sequence	PBM E-score
AGCGAGAG	-0.117
ATGTTAAC	0.397
CAGGTCGC	-0.225
AAGGCATG	0.303
AATTGCCG	-0.145
CATTCAGC	-0.12
AGTGCCTA	0.484
ACAGGTGA	0.0111
ATACCCGG	0.0542
ACTGAGAG	-0.0806
AATTTCCG	-0.0949
AGCAAGAA	-0.0228
GGCACGCA	0.348
AGTATCCA	-0.198
CCATCTCC	-0.26
ATTCCATG	0.0576
CAAGGAAC	0.43
ACGCAACT	0.0644
ACAGGAGG	-0.0434
CGGTCCCA	-0.296
CAACATGA	0.352
TGAGGGCA	-0.0148
AGGTACAG	0.332
GATGAAGA	-0.135
TAGGGAAA	-0.0198
GAAGCCAC	-0.196

Sequence	PBM E-score
CTCGTGTA	0.353
CGGAAATC	-0.109
CTTGGCAC	-0.0521
AATGTCAA	0.0969
GCACAACC	-0.0592
CCCCTACA	0.0392
GTAGAAGA	-0.00994
CACCAGGA	-0.104
CCATGTGA	0.141
AGGTTGAT	-0.099
ACCAACCG	-0.16
GTGAGGCA	0.353
GGGCAAGA	0.0525
ACACGCTC	0.305
ACGTTGTG	0.137
CGCACGTA	0.154
AATACGCG	0.354
AGAAAGAG	-0.195
AAGCAGTG	0.0592
CGCGTAAC	0.225
CCAGGCCC	-0.101
ATGTAACG	0.268
CACCAGAG	-0.0278
AAAAGGAG	0.0569
GGGAGGCA	0.364
AATATGTA	0.277

Sequence	PBM E-score
GAGGAACC	0.255
GTGTTAAA	0.384
CTGCTTGC	0.0147
ACAAAGGC	0.36
GTTTCCGA	0.122
GACTGTGA	-0.0263
AGCGTGCA	0.092
AACATGAG	0.277
GCAGGATA	-0.121
AATAACAT	0.349
AATGTTGA	0.162
CTCACGAG	-0.266
AGGGATCC	-0.223
GGTGTAAC	0.164
ATCTACAT	0.349
AAAGGAAT	-0.0306
AGGGCACA	0.3
AACTTGCC	0.204
TCGCCCCA	-0.213
GACATGCA	0.203
AGGCATCC	0.384
ATGACACG	0.384
GCATTCAC	0.0735
GGCACGAA	0.271
ATTGCCGA	-0.0541
CTGTAGAA	0.191

Sequence	PBM E-score
TTACCTAA	0.285
AGTGAGCC	-0.0781
AGCACGCG	0.17
GTTTTATA	0.101
GAAACTCA	-0.0953
ACGCACCT	0.129
GAAGGAAA	0.454
CTTTTACA	0.345
ACTCCAGG	0.0384
AGAGCTAT	0.00577
AAGGCGCG	0.252
TACACCGA	0.0164
GGGGTCTA	-0.0481
GAAGCTTC	-0.191
TAGCCAGA	-0.0655
GTTGCCTA	0.488
ATTAGGCC	-0.111
ACTTGCCC	0.0267
ACGCCGGC	-0.185
AAACTTCC	-0.145
AAATCGCC	-0.255
ATTTTTAC	0.34
CTGCCTCA	-0.15
AGGAACTC	0.396
GACCTGCA	-0.0447
GATGTAAA	0.35

Sequence	PBM E-score
CAAGGTAC	0.376
TCAAGACA	-0.0248
CTACAGGA	0.242
ACAACGGG	0.07
AATTTCCT	0.364
ACAGACTG	-0.0643
AATCTACA	0.349
CTAGGTAA	0.182
ATTTGTAA	0.244
AGGAAGCG	-0.0464
GCACAACA	0.35
CGCCTGCA	0.23
CAGCCAGA	-0.3
ATAGGCTC	0.207
ATACGGTC	-0.061
AGTAGAAG	0.0882
AAACTGCA	-0.0533
ACAGGTAG	-0.0129
ATAGGAAG	-0.0193
AATAGGTG	0.0976
GTCTGATA	0.0245
GGGAAACA	-0.036
ACCTAAGC	0.0128
CTCGTGGA	-0.234
ACCTGAAC	0.0861
CGTTTGAG	-0.0011

Sequence	PBM E-score
AGCGTGTC	0.205
TACATCTA	0.227
CTAGGAAA	0.246
AGAGACGA	-0.246
CGGGCAAC	-0.129
AAGTCCAC	-0.187
CCAAGGCG	-0.0205
GAAGGCAA	0.489
AGCCTGAT	0.183
CGTCTGTA	0.135
CAGGCAAG	0.491
AATGTAGA	0.221
GACATGTA	0.355
AGGGAAAG	-0.0829
AAAGCACC	-0.0982
ACGCATCG	-0.0642
TAGAGGGA	-0.0707
ATGCCTGC	0.407
GATGCCAA	-0.148
AGGCATCA	0.409
AGCCTGCA	0.344
ATAAGGCA	0.46
AAATGCCC	-0.192
GCATTTGA	0.0576
